How the values were obtained:
Experiment in all cases: DAPPL (digital affinity profiling via proximity ligation, sequencing); 10 mM Tris-HCl pH 7.5, 50 mM NaCl, 1 mM DTT, 4% glycerol, room temperature, 30 min; GST-TFs on glutathione beads, 16-mer random dsDNA library, 0.1% formaldehyde crosslink after washing; high values mean tight binding
FLI1 = target: T1, FLI1 (Homo sapiens, UniProt Q01543 1-452); details: protein: recombinant; tags: N-terminal GST; dsDNA, one strand shown
T1 sequence: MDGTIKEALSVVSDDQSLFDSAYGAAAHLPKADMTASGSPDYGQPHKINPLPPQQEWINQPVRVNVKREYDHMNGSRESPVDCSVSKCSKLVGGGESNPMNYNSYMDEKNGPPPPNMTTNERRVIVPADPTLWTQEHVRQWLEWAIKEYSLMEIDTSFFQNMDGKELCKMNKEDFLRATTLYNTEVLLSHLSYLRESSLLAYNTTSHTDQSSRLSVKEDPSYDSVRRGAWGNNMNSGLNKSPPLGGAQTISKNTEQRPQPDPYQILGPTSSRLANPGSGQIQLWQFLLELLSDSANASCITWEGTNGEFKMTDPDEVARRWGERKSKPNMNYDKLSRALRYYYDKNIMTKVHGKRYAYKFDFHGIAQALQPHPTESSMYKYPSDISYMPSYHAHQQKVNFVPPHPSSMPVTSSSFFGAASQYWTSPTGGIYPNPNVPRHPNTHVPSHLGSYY
In short: (§1)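 Pools of DNA-barcoded human transcription factors, expressed in yeast as GST fusions on glutathione beads and combined with a tag-only sample, were incubated with 200 nmole of a 16-mer random double-stranded DNA library. Incubation took 30 min at room temperature in Tris/NaCl/DTT/glycerol buffer and was followed by washing, 0.1% formaldehyde crosslinking, proximity ligation (BsaI/T4 ligase, 1 h, 37 °C), PCR amplification and sequencing on an Illumina NextSeq500. Binding signal is the ratio of a hexamer's read frequency for a factor to its frequency for the tag-only sample.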

ELK1 = target: T2, ELK1 (Homo sapiens, UniProt P19419 1-428); details: protein: recombinant; tags: N-terminal GST; dsDNA, one strand shown
T2 sequence: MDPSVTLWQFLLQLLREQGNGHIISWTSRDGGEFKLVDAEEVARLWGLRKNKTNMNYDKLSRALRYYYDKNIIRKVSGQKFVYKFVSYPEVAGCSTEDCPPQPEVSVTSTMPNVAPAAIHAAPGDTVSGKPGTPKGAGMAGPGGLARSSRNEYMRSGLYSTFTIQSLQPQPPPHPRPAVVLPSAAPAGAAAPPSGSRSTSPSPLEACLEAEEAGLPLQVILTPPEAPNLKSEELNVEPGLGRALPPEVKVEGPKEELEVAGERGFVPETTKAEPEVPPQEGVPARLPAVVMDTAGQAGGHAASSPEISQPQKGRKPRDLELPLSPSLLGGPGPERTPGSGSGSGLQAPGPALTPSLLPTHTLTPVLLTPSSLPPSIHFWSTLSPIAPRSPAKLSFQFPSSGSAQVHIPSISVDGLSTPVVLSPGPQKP
In short: as §1

GABPA = target: T3, GABPA (Homo sapiens, UniProt Q06546 1-454); details: protein: recombinant; tags: N-terminal GST; dsDNA, one strand shown
T3 sequence: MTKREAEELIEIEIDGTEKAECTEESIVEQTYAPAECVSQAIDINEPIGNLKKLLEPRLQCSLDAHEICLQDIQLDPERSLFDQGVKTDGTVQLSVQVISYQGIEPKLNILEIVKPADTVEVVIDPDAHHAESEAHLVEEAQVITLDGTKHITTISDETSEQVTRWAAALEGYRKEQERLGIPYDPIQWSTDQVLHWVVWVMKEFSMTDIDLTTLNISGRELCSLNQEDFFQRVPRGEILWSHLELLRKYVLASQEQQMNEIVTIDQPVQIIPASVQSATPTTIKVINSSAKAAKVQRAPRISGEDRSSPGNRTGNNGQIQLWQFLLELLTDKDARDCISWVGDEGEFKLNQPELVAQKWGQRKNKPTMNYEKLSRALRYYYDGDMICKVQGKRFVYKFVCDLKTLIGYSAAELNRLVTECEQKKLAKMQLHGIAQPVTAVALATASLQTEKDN
In short: as §1

ERG = target: T4, ERG (Homo sapiens, UniProt P11308 1-479); details: protein: recombinant; tags: N-terminal GST; dsDNA, one strand shown
T4 sequence: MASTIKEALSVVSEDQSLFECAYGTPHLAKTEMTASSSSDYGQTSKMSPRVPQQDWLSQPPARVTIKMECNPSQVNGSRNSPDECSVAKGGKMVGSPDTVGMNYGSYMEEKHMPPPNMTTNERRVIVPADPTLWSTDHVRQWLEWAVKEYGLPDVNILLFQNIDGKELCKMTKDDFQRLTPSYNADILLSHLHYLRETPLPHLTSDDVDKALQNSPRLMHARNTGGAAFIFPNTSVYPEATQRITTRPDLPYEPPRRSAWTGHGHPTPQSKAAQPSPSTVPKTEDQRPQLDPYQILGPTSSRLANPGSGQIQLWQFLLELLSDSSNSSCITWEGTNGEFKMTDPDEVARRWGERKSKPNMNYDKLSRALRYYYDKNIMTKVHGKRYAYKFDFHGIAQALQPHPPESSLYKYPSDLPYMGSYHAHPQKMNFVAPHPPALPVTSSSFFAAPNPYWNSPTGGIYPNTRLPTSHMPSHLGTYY
In short: as §1

ELF1 = ELF1 (Homo sapiens, UniProt P32519 1-619); details: protein: recombinant; tags: N-terminal GST; dsDNA, one strand shown
In short: as §1

EHF = target: T5, EHF (Homo sapiens, UniProt Q9NZC4 1-300); details: protein: recombinant; tags: N-terminal GST; dsDNA, one strand shown
T5 sequence: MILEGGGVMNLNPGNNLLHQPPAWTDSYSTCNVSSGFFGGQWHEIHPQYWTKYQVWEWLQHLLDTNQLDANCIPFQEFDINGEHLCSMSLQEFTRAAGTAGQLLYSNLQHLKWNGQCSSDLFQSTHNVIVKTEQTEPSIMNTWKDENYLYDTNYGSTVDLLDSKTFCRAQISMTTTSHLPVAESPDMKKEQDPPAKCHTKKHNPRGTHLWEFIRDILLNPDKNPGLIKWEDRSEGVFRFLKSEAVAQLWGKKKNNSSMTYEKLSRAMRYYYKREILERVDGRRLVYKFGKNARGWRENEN
In short: as §1

SPI1 = SPI1 (Homo sapiens, UniProt P17947 1-270); details: protein: recombinant; tags: N-terminal GST; dsDNA, one strand shown
In short: as §1

SPIB = SPIB (Homo sapiens, UniProt Q01892 1-262); details: protein: recombinant; tags: N-terminal GST; dsDNA, one strand shown
In short: as §1

ELK3 = target: T6, ELK3 (Homo sapiens, UniProt P41970 1-407); details: protein: recombinant; tags: N-terminal GST; dsDNA, one strand shown
T6 sequence: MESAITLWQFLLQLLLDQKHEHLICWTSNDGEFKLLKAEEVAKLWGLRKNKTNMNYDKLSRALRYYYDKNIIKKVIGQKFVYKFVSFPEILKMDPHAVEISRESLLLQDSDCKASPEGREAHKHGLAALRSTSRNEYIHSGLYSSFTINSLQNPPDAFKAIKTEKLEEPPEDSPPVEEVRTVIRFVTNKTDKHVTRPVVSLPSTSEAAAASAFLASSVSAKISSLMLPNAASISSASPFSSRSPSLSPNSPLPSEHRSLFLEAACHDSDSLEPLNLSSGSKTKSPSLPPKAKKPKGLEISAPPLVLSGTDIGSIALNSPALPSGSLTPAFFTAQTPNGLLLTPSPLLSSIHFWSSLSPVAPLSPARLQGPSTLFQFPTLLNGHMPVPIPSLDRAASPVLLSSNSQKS
In short: as §1

FEV = target: T7, FEV (Homo sapiens, UniProt Q99581 1-238); details: protein: recombinant; tags: N-terminal GST; dsDNA, one strand shown
T7 sequence: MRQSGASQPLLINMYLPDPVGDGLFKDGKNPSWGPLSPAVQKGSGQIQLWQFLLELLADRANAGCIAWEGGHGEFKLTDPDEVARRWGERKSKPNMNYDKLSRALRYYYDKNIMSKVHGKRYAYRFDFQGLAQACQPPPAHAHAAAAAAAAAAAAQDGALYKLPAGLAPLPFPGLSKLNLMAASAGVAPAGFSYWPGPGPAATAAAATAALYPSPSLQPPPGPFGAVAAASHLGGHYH
In short: as §1

ETV5 = ETV5 (Homo sapiens, UniProt P41161 1-510); details: protein: recombinant; tags: N-terminal GST; dsDNA, one strand shown
In short: as §1

HSF1 = HSF1 (Homo sapiens, UniProt Q00613 1-529); details: protein: recombinant; tags: N-terminal GST; chain copies: 3; dsDNA, one strand shown
In short: as §1

SPIC = target: T8, SPIC (Homo sapiens, UniProt Q8N5J4 1-248); details: protein: recombinant; tags: N-terminal GST; dsDNA, one strand shown
T8 sequence: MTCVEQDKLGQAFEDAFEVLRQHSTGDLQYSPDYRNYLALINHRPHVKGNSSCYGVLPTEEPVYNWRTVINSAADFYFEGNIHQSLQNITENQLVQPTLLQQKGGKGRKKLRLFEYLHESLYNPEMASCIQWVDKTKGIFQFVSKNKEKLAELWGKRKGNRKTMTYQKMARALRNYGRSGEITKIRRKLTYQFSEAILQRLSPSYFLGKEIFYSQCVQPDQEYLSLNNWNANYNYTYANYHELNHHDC
In short: as §1

ELF4 = ELF4 (Homo sapiens, UniProt Q99607 1-663); details: protein: recombinant; tags: N-terminal GST; dsDNA, one strand shown
In short: as §1

ELK4 = target: T9, ELK4 (Homo sapiens, UniProt P28324-2 1-405); details: protein: recombinant; tags: N-terminal GST; dsDNA, one strand shown
T9 sequence: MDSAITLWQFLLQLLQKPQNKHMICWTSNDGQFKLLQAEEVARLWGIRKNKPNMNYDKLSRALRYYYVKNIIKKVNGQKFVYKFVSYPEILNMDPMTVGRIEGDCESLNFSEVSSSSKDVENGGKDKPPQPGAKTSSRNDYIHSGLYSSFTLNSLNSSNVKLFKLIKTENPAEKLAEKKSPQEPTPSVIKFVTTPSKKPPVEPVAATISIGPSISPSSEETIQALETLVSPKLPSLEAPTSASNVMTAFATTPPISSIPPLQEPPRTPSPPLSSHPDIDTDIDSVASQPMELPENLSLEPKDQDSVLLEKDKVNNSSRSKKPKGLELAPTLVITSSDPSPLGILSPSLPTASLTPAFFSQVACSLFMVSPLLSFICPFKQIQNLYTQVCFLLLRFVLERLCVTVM
In short: as §1

ETV2 = target: T10, ETV2 (Homo sapiens, UniProt O00321 1-342); details: protein: recombinant; tags: N-terminal GST; dsDNA, one strand shown
T10 sequence: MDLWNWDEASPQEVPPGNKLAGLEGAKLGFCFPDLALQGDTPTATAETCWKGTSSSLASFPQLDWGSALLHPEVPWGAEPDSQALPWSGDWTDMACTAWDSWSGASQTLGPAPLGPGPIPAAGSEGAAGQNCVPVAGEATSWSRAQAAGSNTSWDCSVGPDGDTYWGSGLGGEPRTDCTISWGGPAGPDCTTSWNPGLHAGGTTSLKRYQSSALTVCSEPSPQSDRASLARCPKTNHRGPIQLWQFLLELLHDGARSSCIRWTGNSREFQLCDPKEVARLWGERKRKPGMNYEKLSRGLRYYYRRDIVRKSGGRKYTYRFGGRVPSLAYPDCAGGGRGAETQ
In short: as §1

ELF3 = target: T11, ELF3 (Homo sapiens, UniProt P78545 1-371); details: protein: recombinant; tags: N-terminal GST; dsDNA, one strand shown
T11 sequence: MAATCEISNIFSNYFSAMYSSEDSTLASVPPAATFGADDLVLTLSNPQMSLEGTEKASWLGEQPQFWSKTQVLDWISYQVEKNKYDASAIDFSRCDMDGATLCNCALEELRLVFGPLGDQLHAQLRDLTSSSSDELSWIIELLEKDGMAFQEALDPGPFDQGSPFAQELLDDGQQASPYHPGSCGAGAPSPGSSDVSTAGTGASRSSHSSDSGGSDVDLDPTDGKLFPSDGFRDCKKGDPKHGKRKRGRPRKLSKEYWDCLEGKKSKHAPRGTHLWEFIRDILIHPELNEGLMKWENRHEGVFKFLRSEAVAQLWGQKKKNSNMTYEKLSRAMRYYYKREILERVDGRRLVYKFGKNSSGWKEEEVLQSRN
In short: as §1

CRX = CRX (Homo sapiens, UniProt O43186 1-299); details: protein: recombinant; tags: N-terminal GST; dsDNA, one strand shown
In short: as §1

ETV1 = ETV1 (Homo sapiens, UniProt P50549 1-477); details: protein: recombinant; tags: N-terminal GST; dsDNA, one strand shown
In short: as §1

Sequence of ELF4 (Q99607 whole entry): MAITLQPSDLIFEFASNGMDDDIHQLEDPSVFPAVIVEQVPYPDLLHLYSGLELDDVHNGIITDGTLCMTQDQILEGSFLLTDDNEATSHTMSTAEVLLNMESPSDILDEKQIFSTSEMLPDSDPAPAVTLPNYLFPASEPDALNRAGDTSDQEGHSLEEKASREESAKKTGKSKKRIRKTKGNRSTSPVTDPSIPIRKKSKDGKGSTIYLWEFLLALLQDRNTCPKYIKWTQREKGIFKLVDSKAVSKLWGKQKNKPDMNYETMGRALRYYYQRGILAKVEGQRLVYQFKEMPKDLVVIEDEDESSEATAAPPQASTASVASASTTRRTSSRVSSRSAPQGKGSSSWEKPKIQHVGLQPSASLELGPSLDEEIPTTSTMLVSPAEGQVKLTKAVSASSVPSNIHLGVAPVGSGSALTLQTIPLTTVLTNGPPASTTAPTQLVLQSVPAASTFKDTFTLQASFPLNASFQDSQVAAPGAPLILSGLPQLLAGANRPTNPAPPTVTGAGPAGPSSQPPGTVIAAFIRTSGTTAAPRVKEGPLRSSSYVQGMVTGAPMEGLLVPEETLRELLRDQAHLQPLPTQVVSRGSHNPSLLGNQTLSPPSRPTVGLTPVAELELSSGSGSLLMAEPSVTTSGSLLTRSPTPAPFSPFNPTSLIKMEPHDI
Sequence of ETV1 (P50549 whole entry): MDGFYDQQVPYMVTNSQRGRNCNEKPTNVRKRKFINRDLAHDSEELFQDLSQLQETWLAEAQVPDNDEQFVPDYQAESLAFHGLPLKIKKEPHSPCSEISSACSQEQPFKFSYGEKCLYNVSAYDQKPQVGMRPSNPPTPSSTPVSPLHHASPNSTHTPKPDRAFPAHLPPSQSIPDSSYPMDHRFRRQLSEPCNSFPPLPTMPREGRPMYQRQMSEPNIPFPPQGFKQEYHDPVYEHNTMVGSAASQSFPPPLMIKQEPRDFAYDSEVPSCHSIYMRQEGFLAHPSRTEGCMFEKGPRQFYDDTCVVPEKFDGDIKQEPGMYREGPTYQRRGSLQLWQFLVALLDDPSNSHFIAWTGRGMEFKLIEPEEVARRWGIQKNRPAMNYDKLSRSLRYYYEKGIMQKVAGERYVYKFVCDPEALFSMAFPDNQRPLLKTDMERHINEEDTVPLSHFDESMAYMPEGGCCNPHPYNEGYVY
Sequence of CRX (O43186 whole entry): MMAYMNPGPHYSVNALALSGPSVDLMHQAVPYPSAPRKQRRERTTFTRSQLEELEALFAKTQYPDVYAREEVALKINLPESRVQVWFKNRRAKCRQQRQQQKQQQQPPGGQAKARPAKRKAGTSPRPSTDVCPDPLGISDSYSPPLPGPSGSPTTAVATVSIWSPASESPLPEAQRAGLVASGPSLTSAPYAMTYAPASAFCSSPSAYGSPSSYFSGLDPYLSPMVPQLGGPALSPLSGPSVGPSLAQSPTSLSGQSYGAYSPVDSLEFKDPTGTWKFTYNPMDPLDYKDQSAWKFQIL
Sequence of ETV5 (P41161 whole entry): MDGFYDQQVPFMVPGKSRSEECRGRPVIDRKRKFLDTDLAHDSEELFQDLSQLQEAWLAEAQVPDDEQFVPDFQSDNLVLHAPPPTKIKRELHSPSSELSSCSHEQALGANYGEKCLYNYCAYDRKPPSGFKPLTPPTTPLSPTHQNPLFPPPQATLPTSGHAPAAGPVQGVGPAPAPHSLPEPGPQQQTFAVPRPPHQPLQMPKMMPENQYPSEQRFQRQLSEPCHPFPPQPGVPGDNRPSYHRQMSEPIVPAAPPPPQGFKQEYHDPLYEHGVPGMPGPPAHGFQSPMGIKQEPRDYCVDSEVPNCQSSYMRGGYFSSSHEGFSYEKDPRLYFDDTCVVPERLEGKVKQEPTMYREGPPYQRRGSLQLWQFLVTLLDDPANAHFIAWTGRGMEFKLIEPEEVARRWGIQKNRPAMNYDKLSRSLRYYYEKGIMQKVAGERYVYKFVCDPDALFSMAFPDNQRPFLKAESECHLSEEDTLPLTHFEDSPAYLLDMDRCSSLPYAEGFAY
Sequence of SPIB (Q01892 whole entry): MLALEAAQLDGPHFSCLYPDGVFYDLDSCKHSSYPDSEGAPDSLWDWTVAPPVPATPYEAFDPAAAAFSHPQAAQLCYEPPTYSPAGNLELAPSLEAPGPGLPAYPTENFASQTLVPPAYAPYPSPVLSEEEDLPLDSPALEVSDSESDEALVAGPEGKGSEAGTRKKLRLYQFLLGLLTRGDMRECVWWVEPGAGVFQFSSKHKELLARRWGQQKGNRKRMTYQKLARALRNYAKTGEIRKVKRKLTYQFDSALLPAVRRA
Sequence of ELF1 (P32519 whole entry): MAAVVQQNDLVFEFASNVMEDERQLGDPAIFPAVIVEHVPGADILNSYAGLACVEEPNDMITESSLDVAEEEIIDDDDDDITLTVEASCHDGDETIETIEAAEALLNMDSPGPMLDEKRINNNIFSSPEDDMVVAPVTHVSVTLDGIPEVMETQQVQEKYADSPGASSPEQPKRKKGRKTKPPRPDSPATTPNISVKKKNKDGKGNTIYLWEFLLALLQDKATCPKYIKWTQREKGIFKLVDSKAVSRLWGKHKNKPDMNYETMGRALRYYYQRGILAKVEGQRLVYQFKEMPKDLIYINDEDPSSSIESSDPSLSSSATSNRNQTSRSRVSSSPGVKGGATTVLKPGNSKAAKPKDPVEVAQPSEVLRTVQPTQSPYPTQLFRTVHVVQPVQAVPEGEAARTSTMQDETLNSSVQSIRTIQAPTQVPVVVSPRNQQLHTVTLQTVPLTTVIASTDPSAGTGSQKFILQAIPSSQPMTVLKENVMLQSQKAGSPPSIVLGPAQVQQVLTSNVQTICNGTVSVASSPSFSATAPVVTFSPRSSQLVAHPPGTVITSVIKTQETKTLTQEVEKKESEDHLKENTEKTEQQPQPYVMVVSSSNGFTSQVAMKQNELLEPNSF
Sequence of HSF1 (Q00613 whole entry): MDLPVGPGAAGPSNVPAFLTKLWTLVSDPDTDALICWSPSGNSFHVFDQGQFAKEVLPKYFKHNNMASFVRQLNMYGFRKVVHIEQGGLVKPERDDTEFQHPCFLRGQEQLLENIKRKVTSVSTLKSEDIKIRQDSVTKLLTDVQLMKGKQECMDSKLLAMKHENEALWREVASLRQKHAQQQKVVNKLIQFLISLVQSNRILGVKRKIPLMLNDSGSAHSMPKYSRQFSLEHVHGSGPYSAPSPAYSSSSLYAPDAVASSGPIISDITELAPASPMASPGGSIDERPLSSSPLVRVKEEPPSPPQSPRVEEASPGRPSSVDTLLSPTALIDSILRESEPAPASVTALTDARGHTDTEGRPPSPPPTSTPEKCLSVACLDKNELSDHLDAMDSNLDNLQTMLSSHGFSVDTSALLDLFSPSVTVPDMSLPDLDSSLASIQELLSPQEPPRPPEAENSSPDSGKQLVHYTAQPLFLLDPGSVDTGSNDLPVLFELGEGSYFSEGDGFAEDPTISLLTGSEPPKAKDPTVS

With GTTCTA the binding signal (FLI1) was 1.16 fold enrichment (6-mer frequency, TF over GST control), the binding signal (ELK1) was 1.28 fold enrichment (6-mer frequency, TF over GST control) and the binding signal (GABPA) was 1.22 fold enrichment (6-mer frequency, TF over GST control). The binding signal (ERG) was 1.24 fold enrichment (6-mer frequency, TF over GST control), the binding signal (ELF1) was 1.31 fold enrichment (6-mer frequency, TF over GST control) and the binding signal (EHF) was 1.12 fold enrichment (6-mer frequency, TF over GST control). The binding signal (SPI1) was 1.12 fold enrichment (6-mer frequency, TF over GST control), the binding signal (SPIB) was 1.32 fold enrichment (6-mer frequency, TF over GST control) and the binding signal (ELK3) was 1.23 fold enrichment (6-mer frequency, TF over GST control). The binding signal (FEV) was 1.26 fold enrichment (6-mer frequency, TF over GST control), the binding signal (ETV5) was 1.18 fold enrichment (6-mer frequency, TF over GST control) and the binding signal (HSF1) was 2.94 fold enrichment (6-mer frequency, TF over GST control). For the same sequence, the binding signal (SPIC) was 1.37 fold enrichment (6-mer frequency, TF over GST control), the binding signal (ELF4) was 1.31 fold enrichment (6-mer frequency, TF over GST control) and the binding signal (ELK4) was 1.2 fold enrichment (6-mer frequency, TF over GST control). The binding signal (ETV2) was 1.17 fold enrichment (6-mer frequency, TF over GST control), the binding signal (ELF3) was 1.27 fold enrichment (6-mer frequency, TF over GST control) and the binding signal (CRX) was 1.59 fold enrichment (6-mer frequency, TF over GST control). For the same sequence, the binding signal (ETV1) was 1.11 fold enrichment (6-mer frequency, TF over GST control).
